The supplement of paper PMC6555819

Experiments:
Experiment in all cases: PBM binding z-score (relative to random genomic background probes); higher = stronger binding; sequences stand for … in GC…GCGATTGACAGCGTAGAATGAAGG
[1] = tested on: RARb homodimer (NR concentration 270 nM)
How it was run: (§1)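 Binding z-scores were set against random background probes. The data came from custom Agilent 4×180K protein-binding microarrays carrying double-stranded probes with 34-nt variable regions, incubated 1 h with ligand-free nuclear receptor dimers. Partner-specific antibodies detected binding, and scanned fluorescence was regression-normalized.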

[2] = tested on: RARg:RXRa (NR concentration 270 nM, RXRa partner concentration 90 nM)
How it was run: as §1

[3] = tested on: RARg homodimer (NR concentration 270 nM)
How it was run: as §1

[4] = tested on: RXRa DBDmut IVT, anti-RXR (DBD mutation: RXRa K156A/R161A, NR concentration 90 nM)
How it was run: as §1

[5] = tested on: RXRa homodimer (NR concentration 180 nM)
How it was run: as §1

[6] = tested on: THRa:RXRa (NR concentration 90 nM, RXRa partner concentration 90 nM)
How it was run: as §1

[7] = tested on: THRa homodimer (NR concentration 90 nM)
How it was run: as §1

[8] = tested on: VDR homodimer (NR concentration 270 nM)
How it was run: as §1

Sequence | PBM binding z-score [1] | PBM binding z-score [2] | PBM binding z-score [3] | PBM binding z-score [4] | PBM binding z-score [5] | PBM binding z-score [6] | PBM binding z-score [7] | PBM binding z-score [8]
ATCACTAGGTAAAGATAGTTCAGTGAATGCAAAT | 0.839 | 0.649 | 0.795 | -0.617 | 0.325 | 0.492 | 0.0795 | 0.49
TCTAGTTGGTCAAAGGACACACACTCGAAATGCG | 1.99 | 1.75 | 2.29 | 1.09 | 1.12 | 1.59 | 1.14 | 0.435
CCGACTGGGGCAAGCTTACCATAACGCACAGCCA | -0.00597 | 0.179 | 0.523 | 0.00515 | -0.0329 | -0.39 | -0.624 | -0.428
AGTCAAAGTTCACTAGGTAACGGAAGATTCAGCT | 3.81 | 5.03 | 5.67 | 4.26 | 3.89 | 2.04 | 0.215 | 3.71
ACTATTAGTTGGCTTAGGGCAACCGATACGACGC | 0.69 | 0.504 | 0.733 | 0.512 | 0.326 | 0.788 | 0.529 | 0.021
CTCGAATGGTCGTGCTCAGGTGAGTATACCAAAC | 0.249 | -0.157 | -0.12 | -0.0041 | -0.189 | 1.11 | 0.835 | -0.378
TCATATAGGTAAGAGGTGAAAGTCGGTGTGGTAA | 1.34 | 1.19 | 0.66 | 1.84 | 1.99 | 1.69 | 0.894 | 0.13
